Laboratory results as given in paper PMC7862700, “An all-to-all approach to the identification of sequence-specific readers for epigenetic DNA modifications on cytosine”.

Legend:
Assay in all cases: DAPPL (digital affinity profiling via proximity ligation, sequencing); 10 mM Tris-HCl pH 7.5, 50 mM NaCl, 1 mM DTT, 4% glycerol, room temperature, 30 min; GST-TFs on glutathione beads, 16-mer random dsDNA library, 0.1% formaldehyde crosslink after washing; high values mean tight binding
Settings in all cases: protein: recombinant; tags: N-terminal GST; dsDNA, one strand shown
[1] = molecular target: T1, GABPA (Homo sapiens, UniProt Q06546 1-454)
T1 sequence: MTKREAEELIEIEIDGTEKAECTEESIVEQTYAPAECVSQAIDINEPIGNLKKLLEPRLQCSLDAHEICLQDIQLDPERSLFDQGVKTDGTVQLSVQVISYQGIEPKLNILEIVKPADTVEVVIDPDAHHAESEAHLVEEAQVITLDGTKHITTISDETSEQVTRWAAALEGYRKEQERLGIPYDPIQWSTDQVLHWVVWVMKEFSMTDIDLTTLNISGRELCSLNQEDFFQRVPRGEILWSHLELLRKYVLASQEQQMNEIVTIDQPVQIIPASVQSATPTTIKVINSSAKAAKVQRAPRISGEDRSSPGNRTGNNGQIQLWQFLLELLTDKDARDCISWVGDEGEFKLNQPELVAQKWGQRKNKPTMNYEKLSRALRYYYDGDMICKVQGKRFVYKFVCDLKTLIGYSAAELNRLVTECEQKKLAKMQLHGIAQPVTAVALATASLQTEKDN
Procedure, shortened: (§1)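 Pools were built from human transcription factors expressed in yeast as GST fusions, captured on glutathione beads and DNA-barcoded, along with a tag-only sample. Incubation with 200 nmole of a 16-mer random double-stranded DNA library lasted 30 min at room temperature in Tris/NaCl/DTT/glycerol buffer, and was followed by washing, 0.1% formaldehyde crosslinking, proximity ligation, PCR amplification and Illumina NextSeq500 sequencing. Binding signal is the quotient of each hexamer's read frequency for a factor and its frequency for the tag-only sample.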

[2] = molecular target: ELF1 (Homo sapiens, UniProt P32519 1-619)
Procedure, shortened: as §1

[3] = molecular target: T2, EHF (Homo sapiens, UniProt Q9NZC4 1-300)
T2 sequence: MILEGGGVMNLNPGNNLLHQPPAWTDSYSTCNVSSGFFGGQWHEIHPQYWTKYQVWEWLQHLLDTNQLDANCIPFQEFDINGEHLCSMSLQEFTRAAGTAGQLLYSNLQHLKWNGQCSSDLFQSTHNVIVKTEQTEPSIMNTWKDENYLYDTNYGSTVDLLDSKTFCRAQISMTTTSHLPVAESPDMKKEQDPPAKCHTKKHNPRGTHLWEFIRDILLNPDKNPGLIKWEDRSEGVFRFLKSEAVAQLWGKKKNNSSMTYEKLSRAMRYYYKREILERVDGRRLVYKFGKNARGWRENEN
Procedure, shortened: as §1

[4] = molecular target: ETV5 (Homo sapiens, UniProt P41161 1-510)
Procedure, shortened: as §1

[5] = molecular target: ELF4 (Homo sapiens, UniProt Q99607 1-663)
Procedure, shortened: as §1

[6] = molecular target: T3, ELK4 (Homo sapiens, UniProt P28324-2 1-405)
T3 sequence: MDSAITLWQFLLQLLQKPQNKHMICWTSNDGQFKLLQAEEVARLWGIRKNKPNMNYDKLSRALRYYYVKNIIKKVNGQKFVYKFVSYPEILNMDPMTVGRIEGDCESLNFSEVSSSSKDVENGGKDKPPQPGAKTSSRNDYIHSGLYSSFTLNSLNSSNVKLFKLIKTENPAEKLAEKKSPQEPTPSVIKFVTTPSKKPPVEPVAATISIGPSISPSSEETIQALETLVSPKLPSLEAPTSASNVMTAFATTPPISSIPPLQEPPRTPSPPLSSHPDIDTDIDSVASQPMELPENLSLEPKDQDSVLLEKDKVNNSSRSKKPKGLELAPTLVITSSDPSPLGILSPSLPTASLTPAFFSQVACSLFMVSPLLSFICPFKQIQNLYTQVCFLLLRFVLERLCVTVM
Procedure, shortened: as §1

[7] = molecular target: T4, ELF3 (Homo sapiens, UniProt P78545 1-371)
T4 sequence: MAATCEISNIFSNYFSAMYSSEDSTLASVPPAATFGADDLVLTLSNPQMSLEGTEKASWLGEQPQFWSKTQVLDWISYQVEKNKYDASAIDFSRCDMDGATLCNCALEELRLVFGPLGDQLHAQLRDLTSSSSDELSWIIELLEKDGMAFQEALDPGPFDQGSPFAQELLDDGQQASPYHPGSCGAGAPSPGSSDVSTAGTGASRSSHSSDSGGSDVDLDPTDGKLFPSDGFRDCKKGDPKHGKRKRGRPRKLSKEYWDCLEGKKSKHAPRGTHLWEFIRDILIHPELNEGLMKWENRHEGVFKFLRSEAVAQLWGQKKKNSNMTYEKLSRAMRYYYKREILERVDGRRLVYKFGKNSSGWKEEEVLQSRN
Procedure, shortened: as §1

[8] = molecular target: T5, ETV3L (Homo sapiens, UniProt Q6ZN32 1-361)
T5 sequence: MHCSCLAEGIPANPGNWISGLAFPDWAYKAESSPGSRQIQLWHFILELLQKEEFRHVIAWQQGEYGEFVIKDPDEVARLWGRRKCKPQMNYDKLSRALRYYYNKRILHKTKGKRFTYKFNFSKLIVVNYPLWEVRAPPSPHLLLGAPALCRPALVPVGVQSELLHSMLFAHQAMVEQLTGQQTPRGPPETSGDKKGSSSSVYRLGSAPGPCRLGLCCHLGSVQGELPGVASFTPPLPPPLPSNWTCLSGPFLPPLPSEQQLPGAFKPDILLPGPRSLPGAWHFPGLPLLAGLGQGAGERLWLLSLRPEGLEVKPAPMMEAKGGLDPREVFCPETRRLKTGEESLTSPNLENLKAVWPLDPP
Procedure, shortened: as §1

[9] = molecular target: T6, ETS2 (Homo sapiens, UniProt P15036 1-469)
T6 sequence: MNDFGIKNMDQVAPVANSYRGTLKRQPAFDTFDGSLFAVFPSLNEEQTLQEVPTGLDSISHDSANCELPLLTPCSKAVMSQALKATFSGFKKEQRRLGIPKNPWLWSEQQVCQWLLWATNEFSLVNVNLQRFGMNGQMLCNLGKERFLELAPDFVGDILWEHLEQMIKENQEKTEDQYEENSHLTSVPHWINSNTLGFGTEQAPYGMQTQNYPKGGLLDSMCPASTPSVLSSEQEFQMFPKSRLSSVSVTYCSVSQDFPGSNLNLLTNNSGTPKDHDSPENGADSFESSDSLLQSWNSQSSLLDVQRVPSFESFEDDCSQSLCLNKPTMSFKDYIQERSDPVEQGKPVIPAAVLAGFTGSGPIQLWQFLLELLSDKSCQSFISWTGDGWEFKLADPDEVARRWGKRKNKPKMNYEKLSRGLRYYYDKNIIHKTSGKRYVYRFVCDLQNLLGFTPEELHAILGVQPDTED
Procedure, shortened: as §1

[10] = molecular target: T7, ETV7 (Homo sapiens, UniProt Q9Y603 1-341)
T7 sequence: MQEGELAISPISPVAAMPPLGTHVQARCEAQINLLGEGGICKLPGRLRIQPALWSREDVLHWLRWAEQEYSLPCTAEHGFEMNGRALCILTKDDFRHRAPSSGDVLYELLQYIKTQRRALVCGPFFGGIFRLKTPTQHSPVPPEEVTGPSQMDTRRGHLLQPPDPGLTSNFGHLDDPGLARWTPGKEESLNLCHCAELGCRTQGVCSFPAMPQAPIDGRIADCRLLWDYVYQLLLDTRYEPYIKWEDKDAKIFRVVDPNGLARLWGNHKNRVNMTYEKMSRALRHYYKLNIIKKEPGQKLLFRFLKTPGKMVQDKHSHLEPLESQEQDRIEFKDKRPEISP
Procedure, shortened: as §1

[11] = molecular target: T8, ETV3 (Homo sapiens, UniProt P41162-2 1-143)
T8 sequence: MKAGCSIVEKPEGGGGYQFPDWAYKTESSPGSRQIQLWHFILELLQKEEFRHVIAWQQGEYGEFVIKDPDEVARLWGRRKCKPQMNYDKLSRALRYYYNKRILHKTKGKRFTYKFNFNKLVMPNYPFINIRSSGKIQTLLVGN
Procedure, shortened: as §1

[12] = molecular target: SPIB (Homo sapiens, UniProt Q01892 1-262)
Procedure, shortened: as §1

[13] = molecular target: T9, FEV (Homo sapiens, UniProt Q99581 1-238)
T9 sequence: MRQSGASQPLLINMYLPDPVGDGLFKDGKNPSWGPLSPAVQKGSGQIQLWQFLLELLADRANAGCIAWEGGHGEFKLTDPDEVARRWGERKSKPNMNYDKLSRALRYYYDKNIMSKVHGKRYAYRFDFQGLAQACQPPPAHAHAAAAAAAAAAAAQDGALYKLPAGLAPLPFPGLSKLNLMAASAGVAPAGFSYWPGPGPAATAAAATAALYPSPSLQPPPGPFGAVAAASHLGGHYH
Procedure, shortened: as §1

[14] = molecular target: ETV1 (Homo sapiens, UniProt P50549 1-477)
Procedure, shortened: as §1

[15] = molecular target: T10, ERF (Homo sapiens, UniProt P50548 1-548)
T10 sequence: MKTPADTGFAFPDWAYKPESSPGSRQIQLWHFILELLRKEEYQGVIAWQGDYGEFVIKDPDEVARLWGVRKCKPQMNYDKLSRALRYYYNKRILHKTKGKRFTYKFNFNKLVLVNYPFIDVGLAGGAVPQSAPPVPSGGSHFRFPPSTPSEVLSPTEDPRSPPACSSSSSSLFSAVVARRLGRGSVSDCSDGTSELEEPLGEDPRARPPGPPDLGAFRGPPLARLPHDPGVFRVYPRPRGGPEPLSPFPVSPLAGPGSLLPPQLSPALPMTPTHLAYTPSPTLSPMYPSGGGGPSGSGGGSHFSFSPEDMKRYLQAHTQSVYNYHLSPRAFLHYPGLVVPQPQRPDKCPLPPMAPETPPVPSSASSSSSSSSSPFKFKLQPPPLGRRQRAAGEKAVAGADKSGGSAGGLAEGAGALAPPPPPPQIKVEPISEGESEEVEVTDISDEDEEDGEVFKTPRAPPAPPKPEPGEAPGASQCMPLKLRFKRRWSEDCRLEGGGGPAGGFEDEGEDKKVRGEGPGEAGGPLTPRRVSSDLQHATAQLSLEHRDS
Procedure, shortened: as §1

[16] = molecular target: ETV6 (Homo sapiens, UniProt P41212 1-452)
Procedure, shortened: as §1

ELF4, sequence (Q99607 whole entry): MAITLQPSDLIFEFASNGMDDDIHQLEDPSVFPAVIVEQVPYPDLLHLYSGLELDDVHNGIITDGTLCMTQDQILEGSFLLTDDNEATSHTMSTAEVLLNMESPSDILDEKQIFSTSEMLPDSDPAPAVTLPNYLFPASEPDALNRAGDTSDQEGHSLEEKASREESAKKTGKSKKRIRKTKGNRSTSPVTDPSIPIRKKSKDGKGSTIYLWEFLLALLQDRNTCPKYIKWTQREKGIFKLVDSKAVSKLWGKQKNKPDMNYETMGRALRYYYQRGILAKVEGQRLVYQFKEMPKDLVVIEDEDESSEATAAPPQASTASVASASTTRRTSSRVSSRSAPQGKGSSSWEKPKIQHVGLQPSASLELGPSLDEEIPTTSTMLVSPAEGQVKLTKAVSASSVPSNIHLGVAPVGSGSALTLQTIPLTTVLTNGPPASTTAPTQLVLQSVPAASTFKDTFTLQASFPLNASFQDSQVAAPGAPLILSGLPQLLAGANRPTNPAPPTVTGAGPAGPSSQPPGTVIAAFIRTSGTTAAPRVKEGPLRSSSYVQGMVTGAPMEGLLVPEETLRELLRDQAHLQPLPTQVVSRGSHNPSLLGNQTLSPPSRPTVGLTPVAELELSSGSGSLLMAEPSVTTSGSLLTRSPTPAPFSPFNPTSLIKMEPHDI
ELF1, sequence (P32519 whole entry): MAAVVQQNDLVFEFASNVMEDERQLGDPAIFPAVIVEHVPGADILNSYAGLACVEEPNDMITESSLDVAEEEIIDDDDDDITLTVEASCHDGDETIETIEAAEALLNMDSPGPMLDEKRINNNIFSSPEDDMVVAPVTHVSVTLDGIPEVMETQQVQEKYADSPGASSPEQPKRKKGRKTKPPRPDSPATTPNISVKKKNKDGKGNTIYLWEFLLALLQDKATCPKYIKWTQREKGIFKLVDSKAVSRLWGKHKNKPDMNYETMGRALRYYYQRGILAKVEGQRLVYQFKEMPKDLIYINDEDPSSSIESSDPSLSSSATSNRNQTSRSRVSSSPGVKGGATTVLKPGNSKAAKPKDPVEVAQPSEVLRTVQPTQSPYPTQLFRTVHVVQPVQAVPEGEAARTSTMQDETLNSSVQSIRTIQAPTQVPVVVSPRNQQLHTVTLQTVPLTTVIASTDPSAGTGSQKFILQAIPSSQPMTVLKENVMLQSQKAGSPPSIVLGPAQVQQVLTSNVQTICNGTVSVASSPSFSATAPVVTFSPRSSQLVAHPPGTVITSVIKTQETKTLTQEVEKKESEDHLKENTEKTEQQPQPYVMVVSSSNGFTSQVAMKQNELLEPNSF
ETV5, sequence (P41161 whole entry): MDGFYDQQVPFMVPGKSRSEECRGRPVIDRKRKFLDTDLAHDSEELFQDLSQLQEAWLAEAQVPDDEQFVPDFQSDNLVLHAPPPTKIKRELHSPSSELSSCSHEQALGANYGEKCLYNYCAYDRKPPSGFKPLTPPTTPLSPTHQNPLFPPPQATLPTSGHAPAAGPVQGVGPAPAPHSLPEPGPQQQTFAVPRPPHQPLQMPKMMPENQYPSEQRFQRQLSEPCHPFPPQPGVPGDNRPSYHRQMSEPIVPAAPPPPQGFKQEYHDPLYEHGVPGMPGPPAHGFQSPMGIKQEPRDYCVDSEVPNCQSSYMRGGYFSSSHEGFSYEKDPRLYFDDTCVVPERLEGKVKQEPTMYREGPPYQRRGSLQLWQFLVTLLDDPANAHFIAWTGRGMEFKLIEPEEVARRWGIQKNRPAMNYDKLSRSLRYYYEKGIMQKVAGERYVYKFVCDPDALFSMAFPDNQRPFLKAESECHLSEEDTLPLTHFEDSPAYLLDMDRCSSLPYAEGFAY
ETV1, sequence (P50549 whole entry): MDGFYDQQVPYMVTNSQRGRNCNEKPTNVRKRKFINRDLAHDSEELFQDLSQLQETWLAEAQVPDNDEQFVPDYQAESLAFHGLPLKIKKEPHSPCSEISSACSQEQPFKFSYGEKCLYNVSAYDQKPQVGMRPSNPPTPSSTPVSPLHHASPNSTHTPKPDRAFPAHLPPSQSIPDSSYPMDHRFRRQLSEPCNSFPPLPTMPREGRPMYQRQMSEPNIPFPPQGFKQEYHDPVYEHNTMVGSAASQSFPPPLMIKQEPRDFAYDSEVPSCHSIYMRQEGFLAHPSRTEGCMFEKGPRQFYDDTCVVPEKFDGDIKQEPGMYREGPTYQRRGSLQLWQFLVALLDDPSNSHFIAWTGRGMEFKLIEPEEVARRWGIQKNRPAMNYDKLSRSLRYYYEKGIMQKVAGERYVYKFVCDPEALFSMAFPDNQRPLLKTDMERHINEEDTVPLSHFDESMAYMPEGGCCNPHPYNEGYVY
SPIB, sequence (Q01892 whole entry): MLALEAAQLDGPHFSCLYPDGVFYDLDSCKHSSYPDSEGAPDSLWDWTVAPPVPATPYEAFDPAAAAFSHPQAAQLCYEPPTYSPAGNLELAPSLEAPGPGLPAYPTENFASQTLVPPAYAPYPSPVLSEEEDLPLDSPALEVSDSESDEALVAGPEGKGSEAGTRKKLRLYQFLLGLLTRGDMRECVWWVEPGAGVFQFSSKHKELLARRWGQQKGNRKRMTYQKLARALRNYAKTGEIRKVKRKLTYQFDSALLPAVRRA
ETV6, sequence (P41212 whole entry): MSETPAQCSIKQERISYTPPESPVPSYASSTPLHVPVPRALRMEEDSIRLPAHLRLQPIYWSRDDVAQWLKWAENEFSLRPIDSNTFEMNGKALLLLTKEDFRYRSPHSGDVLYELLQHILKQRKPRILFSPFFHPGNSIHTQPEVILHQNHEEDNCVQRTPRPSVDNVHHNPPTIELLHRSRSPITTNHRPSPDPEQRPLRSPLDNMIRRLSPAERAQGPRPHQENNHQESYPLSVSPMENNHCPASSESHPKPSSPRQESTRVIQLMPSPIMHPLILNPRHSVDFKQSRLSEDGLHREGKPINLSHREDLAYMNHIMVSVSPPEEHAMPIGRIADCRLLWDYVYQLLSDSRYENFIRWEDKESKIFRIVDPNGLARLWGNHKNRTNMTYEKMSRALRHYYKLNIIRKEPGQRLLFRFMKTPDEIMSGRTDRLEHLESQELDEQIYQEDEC

Sequence	binding signal [1]	binding signal [2]	binding signal [3]	binding signal [4]	binding signal [5]	binding signal [6]	binding signal [7]	binding signal [8]	binding signal [9]	binding signal [10]	binding signal [11]	binding signal [12]	binding signal [13]	binding signal [14]	binding signal [15]	binding signal [16]
CCAAGC	1.06 fold enrichment (6-mer frequency, TF over GST control)	1.04 fold enrichment (6-mer frequency, TF over GST control)	1.02 fold enrichment (6-mer frequency, TF over GST control)	1.09 fold enrichment (6-mer frequency, TF over GST control)	1.07 fold enrichment (6-mer frequency, TF over GST control)	1.03 fold enrichment (6-mer frequency, TF over GST control)	1.2 fold enrichment (6-mer frequency, TF over GST control)	1.01 fold enrichment (6-mer frequency, TF over GST control)	1.03 fold enrichment (6-mer frequency, TF over GST control)	1.06 fold enrichment (6-mer frequency, TF over GST control)	1.03 fold enrichment (6-mer frequency, TF over GST control)	–	–	–	–	–
CGCACG	1.02 fold enrichment (6-mer frequency, TF over GST control)	1.01 fold enrichment (6-mer frequency, TF over GST control)	–	1.06 fold enrichment (6-mer frequency, TF over GST control)	1.04 fold enrichment (6-mer frequency, TF over GST control)	1.1 fold enrichment (6-mer frequency, TF over GST control)	–	1.01 fold enrichment (6-mer frequency, TF over GST control)	1.02 fold enrichment (6-mer frequency, TF over GST control)	1.06 fold enrichment (6-mer frequency, TF over GST control)	–	1.06 fold enrichment (6-mer frequency, TF over GST control)	1.02 fold enrichment (6-mer frequency, TF over GST control)	1.04 fold enrichment (6-mer frequency, TF over GST control)	1.06 fold enrichment (6-mer frequency, TF over GST control)	1.08 fold enrichment (6-mer frequency, TF over GST control)
